RTF Ca sens inh – cardiac RTF calcium sensitivity inhibitors, primary screen, biochemical, IANBD-TnC fluorescence, EC70 calcium | IANBD-labeled cardiac RTF, Ca2+ fluorescence | inhibition, % at 7.15 µM | actives 0.12% (n = 340,000) | Troponin I, cardiac muscle (Homo sapiens) + Troponin T, cardiac muscle (Homo sapiens) + …;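 active = inhibition above the mean inhibition of all tested compounds plus 3 SD, cut at about 17% in these data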;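 also: assay run at fixed EC70 calcium of 1.6 mM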
C-LANA FP – inhibitors of KSHV C-LANA binding to DNA, primary screen, biochemical, fluorescence polarization, FAM-LBS DNA, MBP-C-LANA, single point; Kaposi's sarcoma herpesvirus LANA C-terminal domain (residues 932-1162) DNA binding; inhibition, % at 9 µM; actives 0.078% (n = 340,000); AID 504423, 2011;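 active = highest replicate inhibition at or above 60% at 9 µM, even if other replicates fall short; inactive = all replicates below 60% inhibition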;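 also: 0% = neutral control wells and 100% = 4 µM acridine orange control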
Keap1 Nrf2 FP – Keap1-Nrf2 protein-protein interaction inhibitors, primary screen, biochemical, fluorescence polarization, single point. actives 0.15% (n = 340,000). Kelch-like ECH-associated protein 1 (Homo sapiens), Q14145. Keap1 Kelch-Nrf2 peptide fluorescence polarization, 1536-well. AID 504523, 2011. inhibition, % at 9.4 µM; in the data active = inhibition above about 12%;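 also: human Keap1 Kelch domain with fluorescein labeled Nrf2 9mer peptide probe; 0% = neutral control wells and 100% = peptide positive control; higher means more block of Keap1 binding to Nrf2 peptide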
Target sequence (Q14145 whole entry, looked up, the tested form may be a part): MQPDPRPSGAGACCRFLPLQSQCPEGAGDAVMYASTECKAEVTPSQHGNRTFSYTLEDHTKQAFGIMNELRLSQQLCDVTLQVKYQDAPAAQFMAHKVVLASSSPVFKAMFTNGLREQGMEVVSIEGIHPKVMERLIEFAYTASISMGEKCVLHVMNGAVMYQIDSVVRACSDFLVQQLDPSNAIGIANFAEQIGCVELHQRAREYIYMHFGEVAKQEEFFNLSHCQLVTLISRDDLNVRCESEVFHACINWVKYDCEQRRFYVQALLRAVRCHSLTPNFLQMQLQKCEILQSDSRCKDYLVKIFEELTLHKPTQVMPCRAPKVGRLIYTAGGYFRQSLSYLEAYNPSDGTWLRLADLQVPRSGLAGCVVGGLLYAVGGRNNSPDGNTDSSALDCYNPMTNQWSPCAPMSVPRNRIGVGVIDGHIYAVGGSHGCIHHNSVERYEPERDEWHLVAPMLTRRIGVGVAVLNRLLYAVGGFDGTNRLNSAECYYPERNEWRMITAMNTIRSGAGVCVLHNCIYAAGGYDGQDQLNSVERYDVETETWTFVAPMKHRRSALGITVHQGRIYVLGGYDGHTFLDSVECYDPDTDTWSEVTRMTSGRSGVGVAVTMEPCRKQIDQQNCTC
E coli Lon inh – inhibitors of E. coli Lon protease, primary screen, biochemical, fluorescence polarization; AID 602123, 2011; P0A9M0; purified E. coli Lon protease; inhibition, % at 7.94 µM; actives 0.42% (n = 360,000); in the data active = inhibition above about 13%, passing the limit was not always enough;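 also: 0% = enzyme with probe and DMSO and 100% = no enzyme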
RTF Ca sens act – cardiac RTF calcium sensitivity activators, primary screen, biochemical, IANBD-TnC fluorescence, EC20 calcium. IANBD-labeled TnC RTF fluorescence at EC20 calcium; 0% EC20 calcium, 100% full calcium. AID 493008, 2010. activation, % at 7.2 µM. actives 0.24% (n = 340,000);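 active = activation above the mean over all tested compounds plus 3 SD, cut at about 30% in these data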;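 also: rise in fluorescence read as greater calcium sensitivity of cardiac thin filaments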
Keap1 TSA – Keap1 Kelch domain binders by thermal stabilisation, dose response, biophysical, thermal shift, RT-PCR instrument, cherry-pick; shares compounds with Keap1 Nrf2 FP; actives 8% (n = 400); delta Tm; active compounds read high; max delta Tm, degrees C; AID 651823, 2012; in the data active = max delta Tm above about 0.48 degrees C
Sypro dye melt – Sypro Orange dye melt without protein, dose response, artefact control for Keap1-Nrf2 interaction inhibitor project, biochemical, thermal shift counterscreen, cherry-pick; shares compounds with Keap1 Nrf2 FP; Sypro Orange dye-only thermal melt, no protein, delta Tm; top dose 26 µM; delta Tm, degrees C (test concentration not listed); 140 tested, under 10 active; AID 651858, 2012;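 active = at highest dose tested, delta Tm positive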
* hit, by the source's call. A selection: hits, their analogues and other compounds. The true share with any hit is near 0.82%.

How did O=C1OCc2cc(NC(=O)C3CCCCC3)ccc21 do in these assays?
RTF Ca sens inh: -0.1; C-LANA FP: -1.0; Keap1 Nrf2 FP: -7.1; E coli Lon inh: -4.1; RTF Ca sens act: -3.7

Results for COc1ccc(CN2C(=O)c3ccccc3C2c2nnnn2-c2ccc3c(c2)OCCO3)cc1OC (stereo not given) ?
E coli Lon inh: -3.0

What do the screens show for `Cc1sc2ccccc2[n+]1CC(=O)c1ccccc1`?
RTF Ca sens inh: -9.1; C-LANA FP: 10.7; Keap1 Nrf2 FP: 22.1*; E coli Lon inh: -4.9; RTF Ca sens act: 4.8; Keap1 TSA: -0.12

What do the screens show for `CC(C)(C)c1cc[n+](-c2[nH]c(=O)sc2/C=N/N=C(\[O-])c2cccnc2)cc1`?
RTF Ca sens inh: 0.7; C-LANA FP: 3.0; Keap1 Nrf2 FP: 2.0; E coli Lon inh: 3.0; RTF Ca sens act: -3.6

Results for CCOc1ccc(S(=O)(=O)Nc2cccc(C(=O)NCCCn3ccnc3)c2)cc1 ?
RTF Ca sens inh: -12.2; C-LANA FP: 11.7; Keap1 Nrf2 FP: 27.4*; E coli Lon inh: 0.9; RTF Ca sens act: -2.3; Keap1 TSA: 0.01

What do the screens show for `Cc1cccn2c(=O)c3cc(S(=O)(=O)c4ccccc4)c(=N)n(Cc4cccnc4)c3nc12`?
RTF Ca sens inh: -4.8; C-LANA FP: 31.3; Keap1 Nrf2 FP: 19.5*; E coli Lon inh: 13.4; RTF Ca sens act: -1.1; Keap1 TSA: -0.02

How did COc1ccc(NC(=O)Cc2ccsc2)cc1S(=O)(=O)N1CCOCC1 do in these assays?
RTF Ca sens inh: -13.2; C-LANA FP: 26.8; Keap1 Nrf2 FP: 46.0*; E coli Lon inh: 0.6; RTF Ca sens act: 8.6; Keap1 TSA: -0.13

How did CCOC(=O)C(C)(C)N(Cc1ccccc1C)S(=O)(=O)c1ccc(Cl)c([N+](=O)[O-])c1 do in these assays?
RTF Ca sens inh: 5.2; C-LANA FP: 0.1; Keap1 Nrf2 FP: 27.3*; E coli Lon inh: 1.8; RTF Ca sens act: -7.2; Keap1 TSA: -0.13; Sypro dye melt: -26.8

How did Cc1ccc(-n2nnnc2SCC(=O)c2c(N)n(C3CC3)c(=O)[nH]c2=O)cc1 do in these assays?
RTF Ca sens inh: -9.3; C-LANA FP: 22.0; Keap1 Nrf2 FP: 42.1*; E coli Lon inh: -0.6; RTF Ca sens act: 8.8; Keap1 TSA: -0.08

How did Cn1nc(C(=O)Nc2ccc(S(=O)(=O)N3CCOCC3)cc2)c2ccccc2c1=O do in these assays?
RTF Ca sens inh: -4.2; C-LANA FP: -1.0; Keap1 Nrf2 FP: 1.9; E coli Lon inh: -2.8; RTF Ca sens act: 0.9

Results for O=C(N[C@@H](Cc1c[nH]c2ccccc12)C(=O)O)c1ccc(Cl)cc1 ?
RTF Ca sens inh: -6.0; C-LANA FP: -0.7; Keap1 Nrf2 FP: 0.2; E coli Lon inh: -12.2; RTF Ca sens act: 0.0

How did CCOCCCn1c(=NC(=O)c2cccs2)c(C#N)cc2c(=O)n3cccc(C)c3nc21 do in these assays?
RTF Ca sens inh: -16.4; C-LANA FP: 13.9; Keap1 Nrf2 FP: 12.8*; E coli Lon inh: 13.4; RTF Ca sens act: 22.4; Keap1 TSA: 0.24

How did O=C(O)Cc1c[nH]c2ccccc12 do in these assays?
RTF Ca sens inh: -5.2; C-LANA FP: -0.8; Keap1 Nrf2 FP: 4.0; E coli Lon inh: -5.3; RTF Ca sens act: -1.2

What do the screens show for `C[C@@H]1CN([C@@H](C)CO)C(=O)CCCn2nncc2CO[C@@H]1CN(C)C(=O)Nc1ccc2c(c1)OCO2`?
E coli Lon inh: 8.0

What do the screens show for `Cc1ccc(/C=C2/SC(=S)N(C3CCCCC3)C2=O)o1`?
RTF Ca sens inh: -1.8; C-LANA FP: 1.2; Keap1 Nrf2 FP: -1.1; E coli Lon inh: -25.5; RTF Ca sens act: -0.1

What do the screens show for `CC1(C)CC(=O)C2=C(C1)OC1=C(C2)C(=O)CC(C)(C)C1`?
RTF Ca sens inh: -4.2; C-LANA FP: 2.2; Keap1 Nrf2 FP: 20.6*; E coli Lon inh: 2.1; RTF Ca sens act: -4.0; Keap1 TSA: -0.1

What do the screens show for `Cc1[nH]nc2c1C(CC(C)C)C(C#N)=C(N)O2` (stereo not given)?
C-LANA FP: 28.4; Keap1 Nrf2 FP: 46.2*; E coli Lon inh: 3.9; Keap1 TSA: -0.17; Sypro dye melt: -32.9

How did CCN(CC)c1nc2ccccc2nc1C(C#N)C(=O)NCCCOC (stereo not given) do in these assays?
RTF Ca sens inh: -1.8; C-LANA FP: -0.4; Keap1 Nrf2 FP: 3.2; E coli Lon inh: -10.1; RTF Ca sens act: -3.2

What do the screens show for `COC(=O)c1cc(C)nc2c1c(C)nn2-c1ccccc1`?
RTF Ca sens inh: -4.0; C-LANA FP: 19.9; Keap1 Nrf2 FP: 43.7*; E coli Lon inh: -0.1; RTF Ca sens act: -2.2; Keap1 TSA: -0.15; Sypro dye melt: -27.9

Results for Cc1ccccc1NC(=O)c1sc(NC(=O)C2CC2)nc1C ?
RTF Ca sens inh: -2.5; C-LANA FP: 11.9; Keap1 Nrf2 FP: 28.4*; E coli Lon inh: -8.0; RTF Ca sens act: 1.7; Keap1 TSA: 0.01

How did CC(C)C1OC2(C)OC(=N)C1(C#N)C(C#N)(C#N)C2c1ccccc1 (stereo not given) do in these assays?
RTF Ca sens inh: -27.8; C-LANA FP: 94.1*; Keap1 Nrf2 FP: 21.1*; E coli Lon inh: 25.6; RTF Ca sens act: 9.6; Keap1 TSA: -0.06; Sypro dye melt: -30.8

What do the screens show for `O=C(COC(=O)c1cccnc1Cl)Nc1ccc(N2CCCCC2)cc1`?
RTF Ca sens inh: -14.5; Keap1 Nrf2 FP: 43.2*; E coli Lon inh: -15.8; RTF Ca sens act: 2.4; Keap1 TSA: -0.12; Sypro dye melt: -27.5

How did COC(=O)c1ccc(OC(=O)CN2C(=O)c3ccccc3C2=O)cc1 do in these assays?
RTF Ca sens inh: -6.1; C-LANA FP: 24.6; Keap1 Nrf2 FP: 57.0*; E coli Lon inh: -1.7; RTF Ca sens act: -1.9; Keap1 TSA: -0.1

What do the screens show for `CCC(C)(C)n1nnnc1C(c1cc2ccc(OC)cc2[nH]c1=O)N1CCc2ccccc2C1` (stereo not given)?
RTF Ca sens inh: -1.3; C-LANA FP: 34.5; Keap1 Nrf2 FP: 9.6*; E coli Lon inh: -5.0; RTF Ca sens act: -1.2; Keap1 TSA: -0.13; Sypro dye melt: -24.5

What do the screens show for `CCC1OC2(C)OC(=N)C1(C#N)C(C#N)(C#N)C2c1ccccc1` (stereo not given)?
RTF Ca sens inh: -17.1; C-LANA FP: 63.5*; Keap1 Nrf2 FP: 31.1*; E coli Lon inh: -20.6; RTF Ca sens act: 14.7; Keap1 TSA: -0.08; Sypro dye melt: -22

How did CCn1nc(C(=O)OCC(=O)c2c[nH]c3ccccc23)c2ccccc2c1=O do in these assays?
RTF Ca sens inh: -8.1; C-LANA FP: 2.2; Keap1 Nrf2 FP: -5.2; E coli Lon inh: -8.4; RTF Ca sens act: 7.0
